Peg3 prom inh – Peg3 promoter activity inhibition. 360,000 compounds, 1.7% hits. HeLa PEG-Prom luciferase reporter, luminescence, overnight. AID 588405. inhibition, % at 20 µM;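 active means inhibition of at least 50% at 20 µM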
TWEAK-Fn14 inh – blocks TWEAK-Fn14 interaction in a reporter cell assay; TWEAK-stimulated Fn14 reporter cells, luciferase luminescence, 8 h; inhibition, % at 10 µM; 360,000 compounds, 2% hits; AID 1159606; in the data active means inhibition above about 50%
Shn3 3UTR inh – reduces Shn3 3'UTR luciferase signal in osteoblasts | Clone20 osteoblast Shn3 3'UTR firefly luciferase, 24 h | inhibition, % at 12.5 µM | 360,000 compounds, 0.52% hits | AID 588674;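 active means mean inhibition of at least 75% with every replicate also reaching 75%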
TROY NFkB inh – inhibitors of TROY-dependent NF-kB signaling; 360,000 compounds, 0.98% hits; inhibition, % at 10 µM; AID 1347056; Q293 LMP1-TROYcd NF-kB luciferase reporter, 4 h;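 active means compounds whose plate-normalised and pattern-corrected inhibition of the luciferase reporter signal at the single screening dose is 50% or more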
EBV LMP1 NFkB – Epstein-Barr LMP1 NF-kappaB reporter inhibition; LMP1-induced NF-kappaB luciferase reporter cells, luminescence; inhibition, % at 12.5 µM; 350,000 compounds, 0.69% hits; AID 504558; in the data active means inhibition above about 41%
MITF TRPM1 inh – MITF TRPM1 promoter inhibition in SK-MEL-5 cells. SK-MEL-5 TRPM1 promoter luciferase, 24 h. inhibition, % at 12.5 µM. 330,000 compounds, 0.83% hits;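 active means mean inhibition across replicates of 60% or more, whatever share of single replicates reaches that level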
Large screens that a line does not name were inactive. Rows were chosen to be rich in hits. Some 4.1% of all compounds tested hit in one or more screens of this group.

CCOC(=O)c1cnc2ccc(OC)cc2c1NCc1ccccc1	none
COCCn1c(-c2ccc(OC)cc2)cnc1SCC(=O)Nc1ccc(OC)cc1OC	Peg3 prom inh 63.9
c1ccc2[nH]c(-c3cnco3)cc2c1	TWEAK-Fn14 inh 64, TROY NFkB inh 52
CC(=O)Nc1cccc(C(=O)/C=C/c2ccc(F)cc2)c1	Peg3 prom inh 107, TWEAK-Fn14 inh 72
O=Nc1c(O)[nH]c2ccc(Cl)c(Cl)c12	Peg3 prom inh 57
Cc1cccc(-c2nnc(-c3ccc4ccccc4c3)o2)c1	TWEAK-Fn14 inh 55
CC(C)COc1ccc(-c2nnc(-c3ccco3)o2)cc1	TWEAK-Fn14 inh 57
O=C(CCc1cnccn1)NC1CCCc2c1cnn2-c1ccc(F)cc1F (stereo not drawn)	none
C=CCN1C(=O)CS/C1=N\N=C\c1cccc([N+](=O)[O-])c1	none
CCc1ccc(CN(C)C(=O)CCc2nc3ccccc3n(-c3ccc(OC)cc3)c2=O)cc1	Peg3 prom inh 57, TWEAK-Fn14 inh 52, TROY NFkB inh 54
COc1ccc(N(Cc2ccccc2)C(=O)OC(C)(C)C)c(C(=O)N(C)OC)c1	none
Cc1ccc(C(=O)Nc2cnc3ccccn3c2=O)cc1	none
CC(=O)N(c1ccc(Cl)cc1)c1cn(C(C)=O)c2ccccc12	none
O=C(NCCCc1ccccc1)C1CC(=O)N(c2ccc3c(c2)OCCO3)C1 (stereo not drawn)	TWEAK-Fn14 inh 71
O=C1Nc2ccccc2C1=Nc1ccccc1-c1ccccc1	EBV LMP1 NFkB 78
O=C(COC(=O)c1ccccc1Cc1ccccc1)Nc1ccc(SC(F)F)cc1	none
Cc1cc(C)c(C)c(OCCn2ccnc2)c1	TWEAK-Fn14 inh 111.2
C=CC[C@]12CC=CC(=O)[C@@]1(O)O[C@H](c1ccc(OC)c(OC)c1)[C@H]2C	TWEAK-Fn14 inh 65.5, MITF TRPM1 inh 62.3
O=c1c(Cc2ccc(Cl)cc2Cl)c(O)ccn1Cc1ccc(Cl)cc1	TROY NFkB inh 50.8
O=S(=O)(NCC(c1ccccc1)N1CCC(O)CC1)c1ccc(Cl)cc1 (stereo not drawn)	none
CCCC#Cc1cnc2c(c1)C(=O)N([C@H](C)CO)C[C@@H](C)[C@H](CN(C)S(=O)(=O)c1cccc(OC)c1)O2	none (no result: MITF TRPM1 inh)
CCOc1ccccc1OCCC(=O)OCC(=O)Nc1c(C)nn(-c2ccccc2)c1C	none
Cc1cc(=O)[nH]c(N=N/C(=N/Nc2ccc(O)cc2)c2ccccc2)n1	none
O=C(C1CC(=O)N(c2ccc3c(c2)OCCO3)C1)N1CCN(c2ccccc2)CC1 (stereo not drawn)	TWEAK-Fn14 inh 64
O=C1C=C(Nc2ccccc2)c2ccccc2C1=O	MITF TRPM1 inh 102.5
CC(=O)Nc1ccc(SCC(=O)c2cc(C)n(-c3ccccc3F)c2C)cc1	TWEAK-Fn14 inh 87, TROY NFkB inh 66
CCOC(=O)N1CCC(=NNC(=O)COc2ccc(OC)cc2)CC1	TWEAK-Fn14 inh 96
Cc1nnc(NC(=O)c2ccc(N3CCCC3=O)cc2)s1	none
O=C(Nc1nc2ccccc2[nH]1)c1ccccc1[N+](=O)[O-]	none
COc1ccc(-c2ccc(C#N)c(SCC(=O)Nc3sc4c(c3C#N)CCC4)n2)cc1OC	Peg3 prom inh 75
COc1ccc(CN=C(C)c2c(C(F)(F)F)[nH]n(-c3nc4ccccc4s3)c2=O)cc1	TWEAK-Fn14 inh 58
CN(CC(=O)N1CCCCCC1)S(=O)(=O)c1ccc(Br)cc1	none
COc1ccc(C2C(O)C(c3c[nH]c4ccccc34)=NN2C(=O)CCl)cc1 (stereo not drawn)	Peg3 prom inh 117, TWEAK-Fn14 inh 94, Shn3 3UTR inh 96, MITF TRPM1 inh 98

Screening results deposited in PubChem BioAssay by several laboratories.
